The text below walks through data of PubChem BioAssay AID2071 (Sanford-Burnham Center for Chemical Genomics, 2009).

The whole screen tested about 280,000 compounds, of which about 1,700 (0.61%) were called active. Cut-off read from the data, not from the text of the source: active = inhibition mostly above about 24% (no sharp cut-off); inactive = mostly below about 32%. Only a selection was taken, and actives are over-represented in it overall.

As a reminder, the inhibition is the change of the read-out against control, counted positive when it falls.

The assay can be described thus: NALP1 inflammasome inhibitors in reconstituted yeast, colorimetric, S. cerevisiae, triplicate retest (AID 2071). To be noted: S. cerevisiae NALP1/ASC/caspase-1 growth, X-gal OD620, 72 h, stronger effect = higher value.

`CCCCCCCCCCCCn1ccc(=N)cc1`: the inhibition (at 10 µM unless noted) was 92.4% (active). As for `O=C(N/N=C/c1c(O)n(C2CC2)c(=S)[nH]c1=O)c1ccccc1`, the inhibition (at 10 µM unless noted) was -16.2% (inactive). On to `COc1ccc(CNCCc2c[nH]c3ccccc23)cc1OC`, for which the inhibition (at 10 µM unless noted) was -6% (inactive). Turning to `CCN1CCN(Cc2cc(OC)c3c(c2)OCO3)CC1`, for the setting “at 10 µM unless noted”, the inhibition is -2.2% (inactive). With `CN1CCN(C(=O)COc2ccc(C(C)(C)C)cc2Br)CC1`, the inhibition (at 10 µM unless noted) is 8.8% (inactive).

Regarding `O=C(Nc1cccc(OC(=O)N2CCCCC2)c1)N1CCOCC1`, the inhibition (at 10 µM unless noted) is -35.9% (inactive). As for `CC(C)(C)c1ccc(OC(=O)N2CCCCC2)cc1`, where the note is “at 10 µM unless noted”, the inhibition is 41% (active).

`Cc1ccc(S(=O)(=O)N(C)c2ccc(C(=O)NCC3(N(C)C)CCCCC3)cc2)cc1`: the inhibition (at 10 µM unless noted) is 9.8% (inactive). Same read-out and setting: for `COc1ccc(CNCCc2ccc3c(c2)OCO3)c(OC)c1OC` the value was 30.6% (inactive); for `CC(C)c1ccc(OCC(=O)N2CCCN(C)CC2)cc1`, 3.6% (inactive); for `C=CCN1C(=O)NC(=O)/C(=C/c2ccc(OCC(=O)Nc3ccc(C)cc3)cc2)C1=O`, 25% (inactive). With `CCN1CCN(c2nc3c(c(=O)[nH]2)CCC3)CC1`, the inhibition (at 10 µM unless noted) is 25.1% (inactive). For the compound `CN(C)/C=C(\C=[N+](C)C)c1[nH]ncc1[N+](=O)[O-]`, for the setting “at 10 µM unless noted”, the inhibition is 35.3% (active). Still for that read-out and setting: for `CCN(CC)C(=O)c1ccc(NC(=O)c2sccc2-c2ccccc2)cc1` the value was 1% (inactive); for `O=C(N/N=C/c1c(O)n(C2CC2)c(=S)[nH]c1=O)c1ccccc1Cl`, 3.2% (inactive).

Turning to `Clc1ccc2nc3c(c(-c4ccccc4)c2c1)CNCC3`, the inhibition (at 10 µM) was 45% (active) and the inhibition (triplicate retest, at 20 µM) is 66.3%. In the case of `COc1ccc2[nH]c3c(c2c1)CCN[C@H]3C`, the inhibition (at 10 µM unless noted) is 14.7% (inactive). Still for that read-out and setting: for `COc1ccc(N=Cc2c(O)n(C)c(=O)[nH]c2=O)cc1` the value was 12.7% (inactive); for `CN(c1ccccc1)c1ccc([N+](=O)[O-])c2nonc12`, -7.2% (inactive). Same read-out and setting: the value for `Cc1nc2ccccc2c(=O)n1-c1ccc(Cl)cc1Cl` was 11.2% (inactive).
